This is an account of results in PubChem BioAssay AID900 (National Center for Advancing Translational Sciences (NCATS), 2007).

Molecules are shown by their SMILES. Values joined by “and” are separate entries in the source; they are usually repeats but may differ in a detail not shown here. Identical values can stand only once. Among all 75,000 compounds or so, about 20 (0.03%) were called active. Another 1% or so got no clear call; they are omitted. Calls come from the whole dose curve; as a rule, active = well fitted inhibition curve with a large enough effect; inconclusive = small, poorly fitted or top-dose-only effect; inactive = flat fitted curve, though single readings scatter. Not all results are given here. Square brackets hold non-standard residues; d marks the D form. Side chains are listed from the residue outwards. Peptide text beside a SMILES is read from it. * marks the point of attachment. X1 = CCC(C)C(N)C1=NC(C(=O)*)CS1; Orn = NCCC[CH](N)C(=O)O

For this assay, the target named is Caspase-1 (Homo sapiens) (UniProt P29466). In words: qHTS Assay for Allosteric/Competitive Inhibitors of Caspase-1. The note with it: Caspase-1 enzyme, Ac-WEHD-AFC fluorogenic rate; series mostly up to 57.5 µM; activity change, negative = inhibition: at the top concentration. The source says: NIH Molecular Libraries Screening Centers Network [MLSCN]
NIH Chemical Genomics Center [NCGC]
PI Name: Dr. James Wells,
Dr. Enrique Perez-Paya, Dr.Janice Williams, Dr. Dennis Wolan, a person
The caspases (Cysteine Aspartyl Protease) comprise a related family of 14 dimeric proteases that are critical mediators of apoptosis (programmed cell death) and inflammation. The caspases represent an important class of drug targets for stroke, ischemia, cancer and inflammatory diseases. […] One goal of this project was to identify compounds that act as allosteric inhibitors via stabilizing the procaspase form of the enzyme. Previous work in Well's laboratory has shown that such allosteric inhibitors can be identified and these act by binding at the dimer interface of enzyme (Hardy, Lam et al., 2004).
The biochemical assay was configured using purified caspase 1 at a high enzyme concentration to promote formation of the homodimers and thus facilitate the identification of allosteric inhibitors. The overall goal was to identify reversible inhibitors with better drug-like properties than the currently available set of aspartyl-containing peptidomimetics that covalently bind the active site. Caspase 1 was assayed using the profluorescent substrate Ac-WEHD-AFC. After initiation of the assay with substrate the plates were rapidly read using an automated robotic system (Kalypsys, Inc.) to maintain consistent timing. A kinetic mode of detection was used where the initial rate was collected (estimated final product formation was ~10%). Compounds were screened as a concentration-titration series that ranged from 57 uM to 0.7 nM. Below is the protocol used for caspase 1.
NCGC Assay Protocol Summary:
Caspase 1 was prepared in buffer (50 mM HEPES pH 7.5, 50 mM KCl, 200 mM NaCl, 10 mM DTT, 0.1% CHAPS) at a concentration of 66.6 nM and 3 uL was dispensed to all wells using black solid Kalypsys 1536-well plates. 20 nL of DMSO containing compounds was added using a pin-tool (Kalypsys Inc.) to columns 5-48. Then 20 nL of DMSO solution from a control plate was added to columns 1-4. Controls were: Column 1, 16 point titration with each concentration in duplicate (1:1 dilutions in DMSO; final starting concentration was 57 uM) of the caspase 1 inhibitor Ac-WEHD-CHO (Alexis Biochemicals); Column 2, a 16 point titration with each concentration in duplicate of the free AFC fluorophore prepared in DMSO (Alexis Biochemicals), final starting was 40 uM; Column 3 neutral (DMSO only) control; Column 4: DMSO alone, to serve as a negative control (no substrate was added). Then 1 uL of 20 uM the substrate Ac-WEHD-AFC (Alexis Biochemicals) prepared in the same buffer was dispensed to all wells except columns 2 and 4 and the plates were immediately transferred (< 1 min) to the Viewlux. The plates were then exposed using 405 nm excitation/520 nm emission filters for 4 sec and read at 20 sec intervals for 3 min. Final enzyme concentration was 50 nM and the final substrate concentration was 5 uM.
Concentration-response curves were fitted to the data calculated from slope of the linear regression of fluorescent intensity versus time (the rate). The concentration-effect curves were then classified based on curve quality (r2), response magnitude and degree of measured activity. […] Inconclusive compounds had appreciable concentration-dependent effects on both the measured rate and the interpolated basal fluorescence intensity at the start of the reaction but where the basal fluorescent intensity was marginal (e.g. < 10-fold). Inconclusive compounds also encompass highly fluorescent compounds (>100-fold increases in fluorescent intensities values relative to controls) where artificial concentration-dependent decreases in the rate occurred at high compound concentrations due to fluorescent interferences.
Keywords: Caspase 1, proteases, profluorescent, MLSMR, MLSCN, NIH Roadmap, qHTS, NCGC
As to `CCCN1Cc2cccc(C(=O)NCc3ccccc3)c2C1=O`, the “activity change, negative = inhibition” value was 0.937% (inactive).
In the case of `COC(=O)C1=C(C)N(Cc2ccccc2)C2=C3C(=O)N(c4ccccc4)C(=O)C3[C@@](O)(C(=O)OC)C(=O)N2C1c1ccccc1` (stereo not given in full) it was 2.38% [at 11.5 µM] (inactive); in that of `CCS(=O)(=O)N(C)[C@@H]1c2cc(C#N)ccc2OC(C)(C)[C@H]1O`, “inactive”.
For `CC(C)C(N)C(=O)OCCOCn1cnc2c(=O)[nH]c(N)nc21` (stereo not given), the “activity change, negative = inhibition” value is 1.53% (inactive).
In the case of `CN(CCOc1ccc(CC2SC(=O)NC2=O)cc1)c1ccccn1` (stereo not given) it was 0.247% (inactive); in that of `CC(C)C(=O)Nc1cccc(C(=O)Nc2ccc3c(c2)OCO3)c1`, -1.84% (inactive).
`O=C(O)C(O)[C@@](O)(Cc1ccc(O)cc1)C(=O)O` (stereo not given in full): the “activity change, negative = inhibition” value was 1.66% (inactive).
For the molecule `CCOC(=O)C1C(=O)C=C(c2ccc(OC)cc2)CC1c1ccco1` (stereo not given), the “activity change, negative = inhibition” value was -17% (inactive).
In the case of `COc1ccc(/C=C/NC(=O)Cc2ccc(OC)c(OC)c2)cc1` it was -0.944% [at 11.5 µM] (inactive) and -1% [at 11.5 µM] (inactive); in that of `C=CC(=O)c1ccc2ccccc2c1`, -1.84% (inactive); in that of `CC1(C)OC2CO[C@]3(COS(N)(=O)=O)OC(C)(C)OC3C2O1` (stereo not given in full), -0.898% (inactive).
In the case of `O=C(c1cnccn1)N1CCC2(CCCN(Cc3ccccc3)C2)CC1` it was -0.443% (inactive); in that of `CCN1CCCC1CNC(=O)Cn1cnc2ccc(S(=O)(=O)N3CCC(C)CC3)cc2c1=O` (stereo not given), -9.64% (inactive); in that of `CCCCNc1nc(C)nc2c1nc(-c1ccccc1)n2CCCCN(CC)CC`, -0.324% (inactive).
In the case of `CC1OC(OCC2OC(Oc3c(-c4ccc(O)c(O)c4)oc4cc(O)cc(O)c4c3=O)C(O)C(O)C2O)[C@@H](O)C(O)C1O` (stereo not given in full) it was -2.04% (inactive).
As for `COc1ccc(CCC(=O)c2c(O)cc(OC3OC(CO)C(O)C(O)C3O[C@@H]3OC(C)C(O)C(O)C3O)cc2O)cc1O` (stereo not given in full), the “activity change, negative = inhibition” value is -0.654% (inactive).
On to `CC(=O)OCC1OC(C#CCCCc2ccccc2)C=CC1OC(C)=O` (stereo not given), for which the activity change, negative = inhibition was -0.276% [at 11.5 µM] (inactive) and -3.22% [at 11.5 µM] (inactive).
In the case of `CN(C)CCCCNC(=O)c1ccc(Cc2nc3ccccc3[nH]2)cc1` it was -0.198% (inactive).
In the case of `COC(=O)c1ccc(C23CC4(C2)[C@H](CN(Cc2cccnc2)[C@@H]4c2ccccc2)C3c2ccc(Cl)nc2)cc1` (stereo not given in full) it was -0.327% (inactive).
`CN(C)/C=N/c1cc(=O)n(C)c(=O)n1CC1CC1`: the “activity change, negative = inhibition” value is -0.404% (inactive).
As to `CS(=O)(=O)N(CC(=O)NCc1ccco1)c1ccc2c(c1)OCO2`, the “activity change, negative = inhibition” value was -0.19% (inactive).
In the case of `CO[C@H]1COC(=O)[C@H](Cc2ccccc2)NC(=O)C/C=C\[C@@H](C)[C@H](OC)COC(=O)C/C=C\[C@@H]1C` it was -1.56% [at 11.5 µM] (inactive); in that of `O=C1NS(=O)(=O)c2ccccc21`, 1.43% (inactive).
In the case of `CC1(C)C=CC(=O)[C@]2(C)C1CC(=O)[C@]1(C)C2CC[C@@]2(C)C(c3ccoc3)OC(=O)C3OC321` (stereo not given in full) it was -0.79% (inactive); in that of `CC(=O)OCC(=O)[C@@]1(O)CCC2C3CCC4=CC(=O)CC[C@]4(C)C3C(=O)C[C@]21C` (stereo not given in full), -0.497% (inactive); in that of `COC1[C@H](OC(N)=O)C(O)[C@H](Oc2ccc3c(O)c(NC(=O)c4ccc(O)c(CC=C(C)C)c4)c(=O)oc3c2C)OC1(C)C` (stereo not given in full), -0.344% (inactive).
For `CC(CCO)Nc1nc2c([nH]1)c(=O)n(C)c(=O)n2C` (stereo not given), the “activity change, negative = inhibition” value was -0.389% (inactive).
In the case of `C=CCN(c1ccc(C(N)=O)cc1)S(C)(=O)=O`, the “activity change, negative = inhibition” value is 1.76% (inactive).
In the case of `CCCCNc1nc2c(c(=O)[nH]c(=O)n2C)n1CCOc1ccccc1` it was 1.95% (inactive); in that of `CCCc1nc2c(C)cc(-c3nc4ccccc4n3C)cc2n1Cc1ccc(-c2ccccc2C(=O)O)cc1`, -1.74% (inactive).
In the case of `CCc1c(C)sc(NC(=O)OC)c1C(=O)N1CCOCC1` it was -1.76% (inactive); in that of `COC(=O)[C@@H]1CC[C@H](C)[C@@H](c2ccc(C)cc2)N1C(=O)c1ccc(/C=N\O[C@@H](C)c2cn([C@H](CO)Cc3ccccc3)nn2)cc1`, -0.293% [at 11.5 µM] (inactive) and 3.03% [at 11.5 µM] (inactive); in that of `CO[C@H]1COC(=O)[C@@H](OCc2ccccc2)/C=C\[C@H](C)[C@@H](OC)COC(=O)[C@H](OCc2ccccc2)/C=C\[C@@H]1C`, -1.1% [at 11.5 µM] (inactive).
For the molecule `CCOC(=O)N1CCN(C(=O)c2cn(C)c3ccc(S(=O)(=O)N4CCCC4)cc3c2=O)CC1`, the “activity change, negative = inhibition” value is 1.44% (inactive).
As for `COC(=O)[C@@H]1C[C@@]2(O)[C@@H](O)[C@@H](O)[C@@H](O)C[C@H]2N1Cc1ccc(C)s1`, the “activity change, negative = inhibition” value is -0.674% (inactive).
On to `C/C(Cl)=C\Cn1c(Nc2cccc(C)c2)nc2c1c(=O)n(C)c(=O)n2C`, for which the “activity change, negative = inhibition” value was 1.24% (inactive).
In the case of `CC(C)[C@H]1CC[C@@H](C)C[C@H]1O` it was -4.11% (inactive).
For `CCC(=O)Nc1nc(OC)cc(OC)n1`, the “activity change, negative = inhibition” value is -0.774% (inactive).
In the case of `Nc1nc2c(nc(Cl)n2C2OC(CO)C(O)C2O)c(=O)[nH]1` (stereo not given) it was -0.0059% (inactive).
With `CC(=O)OCC(=O)[C@@]1(O)CCC2C3CCC4=CC(=O)CC[C@@]4(C)[C@]3(F)C(O)C[C@]21C` (stereo not given in full), the “activity change, negative = inhibition” value was 1.49% (inactive).
In the case of `O=c1c(O)c(-c2ccc(O)cc2)oc2ccccc12` it was 1.6% (inactive); in that of `C=CCn1c(SCc2cc(C(=O)OC)c(C)o2)nnc1-c1ccncc1`, -3.64% (inactive).
Regarding `C[C@@H](c1ccccc1)N1C(=O)[C@H]2[C@H]3[C@H](O)[C@H](O)C/C(=N/OC[C@@H](O)COCc4ccco4)[C@@H]3CC[C@@H]2C1=O`, the activity change, negative = inhibition was -0.613% [at 11.5 µM] (inactive).
In the case of `CCCCCCCCCCCCCCCC(=O)OC/C=C(C)/C=C/C=C(C)/C=C/C1=C(C)CCCC1(C)C` it was 0.363% (inactive); in that of `Cn1c(N)c(C(=O)COC(=O)c2cc(C(F)(F)F)nc3c(C(F)(F)F)cccc23)c(=O)n(C)c1=O`, -3.83% (inactive).
As to `COc1cccc([C@H](O)Cn2cc(-c3ccc(CON=C(C)C)cc3)nn2)c1`, the activity change, negative = inhibition was -1.21% [at 11.5 µM] (inactive).
In the case of `CC1(C)OC2CC3C4CCC5=CC(=O)CCC5(C)C4(F)C(O)CC3(C)[C@]2(C(=O)CCl)O1` (stereo not given in full) it was -2% (inactive); in that of `CC(C)c1ccc(OCC(O)Cn2cnc3ccccc32)cc1` (stereo not given), -1.04% (inactive).
In the case of `CCC(C)C(N)C1=NC(C(=O)NC(CC(C)C)C(=O)NC(CCC(=O)O)C(=O)NC(C(=O)NCCCCC2NC(=O)C(CC(N)=O)NC(=O)C(CC(=O)O)NC(=O)C(Cc3cnc[nH]3)NC(=O)C(Cc3ccccc3)NC(=O)C(C(C)CC)NC(=O)C(CCCN)NC2=O)C(C)CC)CS1` (stereo not drawn) (cyclo(DNK([Ile-Glu-Leu-X1])[Orn]IFH); configuration not given here) it was -2.89% (inactive).
In the case of `COC(=O)[C@@H]1C[C@@]2(O)[C@H](O)[C@H](O)[C@H](O)C[C@H]2N1CC1CCCCC1` it was -0.903% (inactive); in that of `CCCN1[C@H](C(=O)OC)C[C@@]2(O)[C@@H](O)[C@@H](O)[C@@H](O)C[C@@H]12`, -0.752% (inactive).
As to `CCOC(=O)N/N=C1/C[C@@H](O)[C@@H](O)[C@@H]2[C@@H]3C(=O)N(CC)C(=O)[C@H]3CC[C@H]12`, the activity change, negative = inhibition is 0.333% [at 11.5 µM] (inactive).
Regarding `CSc1nnc2c(n1)OC(c1ccsc1)N(C(C)=O)c1ccccc1-2` (stereo not given), the “activity change, negative = inhibition” value is -16% (inactive).
In the case of `COc1ccc(COC(=O)N/N=C2/C[C@@H](O)[C@@H](O)[C@@H]3[C@@H]4C(=O)N([C@@H](C)c5ccccc5)C(=O)[C@H]4CC[C@@H]23)cc1` it was -3.18% [at 11.5 µM] (inactive); in that of `C/C=C(/C)C(=O)OC1Cc2c(ccc3ccc(=O)oc23)OC1(C)C` (stereo not given), -0.913% (inactive).
